High-throughput results (PubChem)
Sampled rows, rich in hits. Any-hit rate of the full collection: about 4%.
697 NFkB inh = inhibitors of the PMA/ionomycin-induced NF-kB reporter in 697 B cells. inhibition, % at 4 µM. 330,000 compounds, 0.33% hits. 697 B-cell NF-kB luciferase reporter, 16 h; in the data active means inhibition above about 35%
Mdm2 MdmX PPI = human Mdm2/MdmX binding inhibition. SaOS-2 split-luciferase Mdm2/MdmX complementation, luminescence. inhibition, % at 8 µM. AID 485346. 330,000 compounds, 3% hits. O15151+Q00987;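 active means inhibition of at least 50% at 8 µM in the primary screen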
Target sequence (O15151 whole entry, looked up): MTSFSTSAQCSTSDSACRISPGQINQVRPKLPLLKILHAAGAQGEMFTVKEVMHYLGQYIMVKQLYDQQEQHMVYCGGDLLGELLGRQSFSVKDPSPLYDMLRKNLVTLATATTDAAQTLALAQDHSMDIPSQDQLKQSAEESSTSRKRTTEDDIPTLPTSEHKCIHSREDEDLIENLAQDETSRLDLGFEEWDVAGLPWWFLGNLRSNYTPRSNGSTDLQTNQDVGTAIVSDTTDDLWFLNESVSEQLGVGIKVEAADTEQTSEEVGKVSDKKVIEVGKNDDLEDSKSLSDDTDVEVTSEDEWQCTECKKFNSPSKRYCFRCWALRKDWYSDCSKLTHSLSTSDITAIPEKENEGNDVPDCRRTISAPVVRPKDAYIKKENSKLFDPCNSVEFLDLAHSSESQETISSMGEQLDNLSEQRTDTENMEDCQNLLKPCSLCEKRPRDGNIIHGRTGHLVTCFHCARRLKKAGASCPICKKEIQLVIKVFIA
Target sequence (Q00987 whole entry, looked up): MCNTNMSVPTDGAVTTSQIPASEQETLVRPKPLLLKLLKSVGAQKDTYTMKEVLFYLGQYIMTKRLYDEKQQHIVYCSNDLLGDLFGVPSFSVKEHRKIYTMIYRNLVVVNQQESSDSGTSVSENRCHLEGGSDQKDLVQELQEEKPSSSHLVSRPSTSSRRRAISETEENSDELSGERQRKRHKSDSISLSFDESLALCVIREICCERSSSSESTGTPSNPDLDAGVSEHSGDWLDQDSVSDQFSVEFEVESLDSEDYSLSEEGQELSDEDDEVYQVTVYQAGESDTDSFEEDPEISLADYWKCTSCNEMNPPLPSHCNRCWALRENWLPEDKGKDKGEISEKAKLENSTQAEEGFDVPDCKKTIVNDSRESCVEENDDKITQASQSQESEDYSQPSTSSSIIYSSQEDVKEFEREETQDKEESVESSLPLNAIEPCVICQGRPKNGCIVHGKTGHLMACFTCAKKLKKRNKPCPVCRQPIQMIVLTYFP
Gli-Sufu antag = antagonists of Gli-Sufu signaling; 340,000 compounds, 0.74% hits; inhibition, % at 5 µM; Sufu-KO-LIGHT fibroblasts, Gli luciferase reporter luminescence;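 active means inhibition above about 55%, limit read from the data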;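 further: 0% = DMSO-treated cells and 100% = wells with medium but no cells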
Jurkat NFkB inh = inhibitors of the PMA/ionomycin-induced NF-kB reporter in Jurkat cells. PMA/ionomycin-induced NF-kB luciferase reporter, luminescence. inhibition, % at 4 µM. 330,000 compounds, 0.53% hits. AID 435003; in the data active means inhibition above about 50%
Beta apoptosis = beta cell apoptosis inhibition; INS-1E cytokine-induced death, ATP luminescence, 48 h; percent of positive-control rescue, neutral wells zero; protection from apoptosis, % (concentration not given with the values); 300,000 compounds, 0.8% hits; AID 435005;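 active means Every replicate reaches about 75%, or at least half do and their mean reaches it too, limit read from the data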;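 further: 0% = cytokine-treated negative control wells and 100% = positive control rescue; higher means more ATP so stronger rescue from cytokine killing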
Mdm2 MdmX conf = human Mdm2/MdmX binding inhibition, confirmed. shares compounds with Mdm2 MdmX PPI. luminescent assay. inhibition, % at 8 µM. 10,000 compounds, 55% hits. AID 489028; in the data active means inhibition above about 40%
Full FLuc ctr = inhibits full-length luciferase, flagging false Mdm2/MdmX hits; inhibition, % at 8 µM; SaOS-2 full-length luciferase counterscreen, luminescence; AID 504607; 6,200 compounds, 77% hits; shares compounds with Mdm2 MdmX PPI;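 active means mean inhibition at 8 µM reaching about 37%, which flags the compound as non-specific, limit read from the data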;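 further: p53-null SaOS-2 cells with luciferase driven by a doxycycline-inducible promoter; compound on cells about two nights before reading with doxycycline added after day one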
Gli-Sufu confirm = Gli-SUFU antagonism confirmation, single concentration. shares compounds with Gli-Sufu antag. Sufu-KO-LIGHT cells, Gli luciferase reporter, luminescence. inhibition, % at 5 µM. 2,500 compounds, 40% hits;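 active means mean inhibition at 5 µM reaching about 45%, limit read from the data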;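 further: plate controls were DMSO-treated cells for no effect and wells lacking cells for full effect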
SufuKO cytotox = cytotoxic in Gli-SUFU antagonist counter-screen. shares compounds with Gli-Sufu antag. Sufu-KO-LIGHT cells cytotoxicity, ATP luminescence. cytotoxicity, % at 5 µM. 2,500 compounds, 32% hits. AID 651994;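 active means mean cytotoxicity at 5 µM above about 25%, limit read from the data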;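 further: cells exposed to compound overnight for roughly 16 to 18 hours; plate controls were DMSO wells with cells for no effect and medium without cells for full effect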
Wnt3a counter = Wnt3a reporter inhibition counter-screen; shares compounds with Gli-Sufu antag; Wnt-LIGHT cells, Wnt3a-driven luciferase reporter, luminescence; inhibition, % at 6.25 µM; 2,500 compounds, 20% hits; AID 651995;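 active means mean inhibition above about 25%, limit read from the data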
The depositor's hits bear a star; · = no result shown.

SMILES | 697 NFkB inh | Mdm2 MdmX PPI | Gli-Sufu antag | Jurkat NFkB inh | Beta apoptosis | Mdm2 MdmX conf | Gli-Sufu confirm | SufuKO cytotox | Wnt3a counter | others
COc1ccc(/C=C2\Sc3ccc(C(=O)N4CCN(Cc5ccccc5)CC4)cc3N(C)C2=O)cc1OC | -13.3 | 61.4* | 99.2* | 32.7 | 26.1 | 13.5 | 13.1 | 13.3 | -6.6
CN(CCCNC(=O)c1nn(C)c2c1CS(=O)(=O)c1ccccc1-2)Cc1ccccc1 | -7.5 | 7.6 | 20.3 | 0.9 | -6.0 | · | · | · | ·
Cc1ccc(O)c(NC(=O)C2=CC(c3cccs3)=NS(=O)(=O)N2C)c1 | -15.9 | -10.4 | 93.9* | 7.6 | -5.8 | · | 15.7 | -3.5 | 2.8
CC[n+]1c(/C=C/c2ccc(OC(C)=O)c(OC)c2)ccc2ccccc21 | -32.0 | -69.2 | -22.6 | -84.4 | 15.4 | · | · | · | ·
O=C(O)CCC(=O)N1CCN(c2ncccn2)CC1 | -5.6 | 0.6 | 5.9 | -0.8 | -8.8 | · | · | · | ·
CCc1ccccc1NC(=S)N=Nc1c(O)n(C)c2ccc(S(=O)(=O)N3CCOCC3)cc12 | 2.8 | 51.8* | 65.9* | 17.7 | · | 60.5* | 47.7* | 19.5 | -25.4 | Full FLuc ctr=52.9*
CCC(C)Sc1nnc(NC(=O)C2CCN(C(=O)c3ccco3)CC2)s1 (centres undefined) | 0.1 | 7.2 | 38.8 | 2.6 | 4.2 | · | · | · | ·
CN(C)c1ccc(/C=N/NC(=O)C[n+]2ccccc2)cc1 | -3.6 | 14.5 | 52.6 | -9.7 | -2.1 | · | 9.7 | 5.7 | -13.9
COC(=O)c1cc(C(=O)N2CCN(c3ccccc3OC)CC2)cc([N+](=O)[O-])c1 | 23.8 | 51.9* | 51.5 | 40.6 | 4.3 | 55.6* | 39.4 | 50.1* | -36.7 | Full FLuc ctr=59.5*
NS(=O)(=O)c1ccc(CNC(=O)c2scc3c2CCCC3)cc1 | 12.7 | 14.0 | 2.9 | 7.2 | -10.1 | · | · | · | ·
O=C(CN1C(=O)c2ccccc2S1(=O)=O)c1ccccc1 | 15.1 | 78.1* | 73.0* | -2.4 | -6.8 | 65.0* | 80.1* | 10.9 | 93.3* | Full FLuc ctr=97.8*
CCCCCCCCn1c(=O)c(C(=O)OC)c(N)c2ccccc21 | -18.0 | 75.5* | 67.5* | 17.4 | 116.7* | 6.4 | 29.7 | 12.5 | 27.8*
COc1ccc(/C=N\NC(=O)c2c(C)nc3ccc(Br)cn23)cc1 | 9.5 | 59.1* | 61.1* | 44.1 | 11.4 | 51.9* | 50.1* | 48.5* | -30.0 | Full FLuc ctr=48.8*
Cc1ccc(CNC(=O)Cc2ccc(Br)cc2)cc1 | -40.1 | 21.9 | -5.2 | -15.9 | -3.2 | · | · | · | ·
COc1ccc(Cn2c(C)nc3ccc([N+](=O)[O-])cc3c2=O)cc1 | 3.5 | 11.7 | 60.9* | 4.8 | -3.1 | · | 32.5 | 23.9 | -11.5
CCOC(=O)c1c(NC(=O)CSc2ncccn2)sc2c1CC(C)(C)NC2(C)C | -23.3 | 35.2 | 17.3 | 11.3 | -7.2 | · | · | · | ·
Cn1c(O)c(/C=C2\C=Nc3ccccc32)sc1=Nc1ccc(C(=O)O)cc1 | -10.3 | 34.6 | -27.6 | 0.8 | -6.9 | · | · | · | ·
COc1ccc(CCNC(=O)C2CCN(S(=O)(=O)c3cccc4cccnc34)CC2)cc1OC | 4.8 | -2.1 | 52.5 | -3.2 | 0.1 | · | 22.9 | 0.4 | -17.1
COC(=O)[C@@H]1CCCN1C(=O)CCc1nnc(CCC2CCCCC2)o1 | -16.0 | -79.1 | -3.6 | -21.5 | -9.0 | · | · | · | ·
CCOc1ncccc1C(=O)N1CCN(c2cc(Cl)ccc2C)CC1 | -1.2 | 61.2* | 51.2 | 46.3 | 5.8 | 59.4* | 38.1 | 53.6* | -54.8 | Full FLuc ctr=81.2*
Cc1cc2ncn(/N=C/c3ccc([N+](=O)[O-])s3)c2cc1C | · | · | 31.7 | · | 50.4 | · | · | · | ·
CN(/N=C\c1ccc(O)c(O)c1)c1nc(-c2ccccc2)cc(-c2ccccc2)n1 | -30.4 | 30.5 | 90.5* | -19.8 | -2.9 | · | 81.5* | 25.6* | 88.6*
COc1ccc(CCNC(=O)CCC(=O)Nc2ccc3nc(N4CCN(C)CC4)cc(C)c3c2)cc1OC | -9.5 | -9.3 | 50.7 | -3.9 | 2.0 | · | 26.4 | 19.7 | -9.7
